Most compounds without a hit are left out; they make up all but 3.5% or so of the library.
TEAD-YAP block: TEAD-YAP interaction inhibition, primary screen, TEAD-YAP interaction inhibitor project, luminescence, HEK-TIYL cells; AID 1259422, 2018; inhibition, % at 9.12 µM; actives 1.4% (n = 640,000); TEAD-Gal4/YAP UAS-luciferase luminescence; in the data active = inhibition above about 32%;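 also: 0% = median of test compound wells and 100% = reference inhibitor wells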
MITF inh: MITF inhibitors, primary screen, biochemical, AlphaScreen, human | inhibition, % at 2.6 µM | AlphaScreen MITF homodimerization, bead proximity signal | Microphthalmia-associated transcription factor (Homo sapiens), O75030 | actives 0.91% (n = 650,000); in the data active = inhibition above about 50%;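 also: 0% = vehicle wells with protein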
GPR151 ag: activators of human GPR151, primary screen, cell-based, PathHunter beta-arrestin, luminescence; G-protein coupled receptor 151 (Homo sapiens), Q8TDV0; PathHunter beta-arrestin GPR151 cells; activation, % at 11.2 µM; actives 1% (n = 650,000); in the data active = activation above about 4.9%;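 also: 0% = median of compound wells and 100% = cells with positive control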
FBW7 act: FBW7 E3 ligase activators, primary screen, biochemical, AlphaScreen, human. F-box/WD repeat-containing protein 7 (Homo sapiens), Q969H0. AlphaScreen FBW7–phospho-cyclin E peptide binding, activator screen. normalized activity (activation), % at 26.1 µM. actives 0.13% (n = 650,000). AID 1259310, 2017; in the data active = normalized activity above about 1.9%;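 also: purified mutant Fbw7 with reduced substrate affinity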
Target sequence (Q969H0 whole entry, looked up): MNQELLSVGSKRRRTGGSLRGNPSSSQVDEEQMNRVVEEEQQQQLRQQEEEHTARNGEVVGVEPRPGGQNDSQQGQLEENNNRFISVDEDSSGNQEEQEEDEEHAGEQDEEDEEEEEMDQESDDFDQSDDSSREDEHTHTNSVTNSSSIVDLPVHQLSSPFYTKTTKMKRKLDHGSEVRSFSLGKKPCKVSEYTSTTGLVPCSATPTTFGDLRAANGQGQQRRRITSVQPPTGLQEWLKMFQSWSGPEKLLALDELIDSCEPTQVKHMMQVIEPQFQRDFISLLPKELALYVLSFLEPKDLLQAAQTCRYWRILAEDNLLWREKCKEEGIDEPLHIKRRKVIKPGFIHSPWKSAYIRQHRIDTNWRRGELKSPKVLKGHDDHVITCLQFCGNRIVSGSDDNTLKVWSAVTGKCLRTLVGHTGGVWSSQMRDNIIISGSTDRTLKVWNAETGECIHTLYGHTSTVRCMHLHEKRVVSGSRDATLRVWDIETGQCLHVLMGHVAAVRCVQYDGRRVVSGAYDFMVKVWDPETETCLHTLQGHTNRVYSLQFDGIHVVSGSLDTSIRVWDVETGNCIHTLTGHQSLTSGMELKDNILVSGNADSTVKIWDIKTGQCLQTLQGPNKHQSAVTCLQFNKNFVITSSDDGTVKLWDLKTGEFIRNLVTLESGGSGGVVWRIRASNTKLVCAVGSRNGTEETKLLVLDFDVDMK
MITF inh conf: MITF inhibitors, retest of hits, confirmation, biochemical, AlphaScreen, triplicate | AlphaScreen MITF homodimerization, biotin/His-MITF beads | actives 16% (n = 4,700) | inhibition, % at 2.6 µM | shares compounds with MITF inh;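 active = inhibition above a cutoff derived from the DMSO control wells, cut at about 28% in these data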;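 also: 0% = MITF dimer wells with DMSO only; inhibitors lower the bead chemiluminescence by keeping MITF from dimerizing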
AlphaScreen DR: AlphaScreen optical interference compounds, dose response, counter-screen, biochemical, HTS | actives 6% (n = 480) | shares compounds with MITF inh | IC50, µM | AlphaScreen optical interference counterscreen, cell-free; call rule not given here
AlphaScreen intf2: AlphaScreen optical interference compounds, counter-screen for MITF inhibitor project, biochemical, triplicate; AID 1259376, 2018; actives 7.6% (n = 4,700); inhibition, % at 2.6 µM; shares compounds with MITF inh; LysRS AlphaScreen counterscreen, signal interference;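 active = inhibition above a cutoff derived from the DMSO control wells, cut at about 30% in these data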
Starred values were filed as active, the others as inactive.

What do the screens show for `COC(=O)c1cc(C(=O)N2CCCCC2C)cc([N+](=O)[O-])c1` (stereo not drawn)?
TEAD-YAP block: -3; MITF inh: -1; GPR151 ag: 0; FBW7 act: 0

Results for NCc1nc2ccc(Cc3ccc4nc(CN)[nH]c4c3)cc2[nH]1 ?
TEAD-YAP block: -4; MITF inh: 105*; GPR151 ag: -1; FBW7 act: 0; MITF inh conf: 84*; AlphaScreen intf2: 100*

How did CC1CCC(N2CCN(Cc3ccccc3[N+](=O)[O-])CC2)CC1 (stereo not drawn) do in these assays?
TEAD-YAP block: -3; MITF inh: 69*; GPR151 ag: 1; FBW7 act: 0; MITF inh conf: 1; AlphaScreen intf2: 4

How did CCOc1ccc(-c2cn3nc(COc4ccc(Cl)cc4Cl)n4c3c2CCCC4)cc1 do in these assays?
TEAD-YAP block: -16; MITF inh: 59*; GPR151 ag: -2; FBW7 act: 1; MITF inh conf: -9; AlphaScreen intf2: -5

What do the screens show for `COc1ccccc1N1CCN(C(=O)c2ccc3c(c2)C(=O)N(c2ccccn2)C3=O)CC1`?
TEAD-YAP block: 1; MITF inh: 68*; GPR151 ag: -1; FBW7 act: 0; MITF inh conf: -7; AlphaScreen intf2: -4

How did CCc1ccc(CN2CCN(Cc3cc(OC)ccc3OC)CC2)cc1 do in these assays?
TEAD-YAP block: 2; MITF inh: 65*; GPR151 ag: -2; FBW7 act: 0; MITF inh conf: 11; AlphaScreen intf2: 17

How did CCOc1ccc(NS(=O)(=O)c2ccc(NC(=O)C(F)(F)F)cc2)cc1 do in these assays?
TEAD-YAP block: 0; MITF inh: 7; GPR151 ag: 2; FBW7 act: 0

What do the screens show for `COc1ccc(OCC(=O)Nc2ccc3nn(-c4ccc(OC)cc4)nc3c2)cc1`?
TEAD-YAP block: -26; MITF inh: 7; GPR151 ag: -2; FBW7 act: 0

Results for COc1ccc(N2Cc3ccc(C(=O)NN)cc3C2)cc1 ?
TEAD-YAP block: -35; MITF inh: 26; GPR151 ag: 0; FBW7 act: 0

How did Cc1ccc(-c2nc3cc(NC(=O)c4cccnc4)ccc3o2)cc1C do in these assays?
TEAD-YAP block: -34; MITF inh: 63*; GPR151 ag: 1; FBW7 act: 0; MITF inh conf: 7; AlphaScreen intf2: 10

What do the screens show for `COC(=O)C(C(=O)OC)=C(/C=C/N(C)C)N(C)C`?
TEAD-YAP block: -5; MITF inh: 74*; GPR151 ag: 0; FBW7 act: 0; MITF inh conf: 13; AlphaScreen intf2: 16

Results for O=C1c2ccccc2C(=O)c2cc(S(=O)(=O)N(CCO)CCO)ccc21 ?
TEAD-YAP block: 9; MITF inh: 12; GPR151 ag: 0; FBW7 act: 0

What do the screens show for `Nc1ncc(-c2ccco2)nc1N1CCC(C(=O)O)CC1`?
TEAD-YAP block: 7; MITF inh: 73*; GPR151 ag: 0; FBW7 act: 0; MITF inh conf: 22; AlphaScreen intf2: 12

Results for COc1ccc(C2CC(c3ccc(Br)cc3)Nc3nnnn32)c(OC)c1OC (stereo not drawn) ?
TEAD-YAP block: 3; MITF inh: 4; GPR151 ag: 1; FBW7 act: 0

What do the screens show for `c1ccc(C(NCc2cccnc2)c2ccccc2)cc1`?
TEAD-YAP block: 1; MITF inh: 86*; GPR151 ag: 0; FBW7 act: 0; MITF inh conf: 11; AlphaScreen intf2: 14

How did O=C(/C=C/c1ccco1)OCC(=O)N1CCCC1 do in these assays?
TEAD-YAP block: 3; MITF inh: 17; GPR151 ag: 3; FBW7 act: 0

What do the screens show for `O=C(c1ccco1)N1CCN(c2nncc(-c3ccc4ccccc4c3)n2)CC1`?
TEAD-YAP block: 15; MITF inh: 17; GPR151 ag: -1; FBW7 act: 0

What do the screens show for `Cc1[nH][nH]c(=O)c1C(c1ccc([N+](=O)[O-])o1)c1c(C)[nH][nH]c1=O`?
TEAD-YAP block: 4; MITF inh: 59*; GPR151 ag: 0; FBW7 act: -1; MITF inh conf: 28*; AlphaScreen DR: >6.5; AlphaScreen intf2: -1

Results for O=C(Nc1ccc2nc(NC(=O)c3ccco3)sc2c1)c1ccco1 ?
TEAD-YAP block: -25; MITF inh: -11; GPR151 ag: 0; FBW7 act: 0

What do the screens show for `CN(C)CC(C)(C)CNCC(=O)Nc1ccc(F)c(F)c1F`?
TEAD-YAP block: 1; MITF inh: 70*; GPR151 ag: 0; FBW7 act: 0; MITF inh conf: 1; AlphaScreen intf2: -2

What do the screens show for `Cc1cccc(NC(=O)c2ccc(Br)o2)n1`?
TEAD-YAP block: -20; MITF inh: 4; GPR151 ag: -4; FBW7 act: 0

What do the screens show for `COc1ccc(OC)c(CN2CCN(C3CCC(C)CC3)CC2)c1` (stereo not drawn)?
TEAD-YAP block: 2; MITF inh: 57*; GPR151 ag: 1; FBW7 act: 0; MITF inh conf: 9; AlphaScreen intf2: -4

What do the screens show for `COc1ccc2cc(/C=N/Nc3ccc(S(=O)(=O)O)cc3)ccc2c1`?
TEAD-YAP block: 3; MITF inh: 66*; GPR151 ag: 0; FBW7 act: 0; MITF inh conf: 19; AlphaScreen intf2: -2

What do the screens show for `COc1cc(CN2CCN(c3ccccc3)CC2)cc([N+](=O)[O-])c1O`?
TEAD-YAP block: 7; MITF inh: 52*; GPR151 ag: -1; FBW7 act: 0; MITF inh conf: 0; AlphaScreen intf2: 1

What do the screens show for `CCOC(=O)c1sc(NC(=O)CSc2nnc(CNC(=O)c3cccc(OC)c3)n2-c2cccc(C)c2)c(C(=O)OCC)c1C`?
TEAD-YAP block: -3; MITF inh: -4; GPR151 ag: -1; FBW7 act: 0

What do the screens show for `COc1ccc(CN2CCc3ccccc3C2)c(OC)c1`?
TEAD-YAP block: 14; MITF inh: 49; GPR151 ag: -2; FBW7 act: 0

How did CCS(=O)(=O)C1=NN2C(=N)/C(=C\c3ccc(F)cc3)C(=O)N=C2S1 do in these assays?
TEAD-YAP block: -12; MITF inh: 9; GPR151 ag: 4; FBW7 act: 0

Results for CSc1nnc(NC(=O)c2c(Cl)cccc2Cl)s1 ?
TEAD-YAP block: 3; MITF inh: -1; GPR151 ag: 1; FBW7 act: 0

What do the screens show for `O=C(COc1ccccc1)N1CCC(Cn2cnc3ccccc32)CC1`?
TEAD-YAP block: 7; MITF inh: 56*; GPR151 ag: -1; FBW7 act: 0; MITF inh conf: 9; AlphaScreen intf2: 12
